Source: PubChem (several laboratories)
ERp5 inh: inhibitors of ERp5-driven insulin aggregation, primary screen, biochemical, turbidity, absorbance 650 nm, single point. inhibition, % at 9.99 µM. Protein disulfide-isomerase A6 (Homo sapiens), Q15084. 90 min. 350,000 compounds, 0.05% hits. AID 651711, 2012;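 active = mean replicate inhibition above about 25%, with every replicate also reaching it, limit read from the data, passing the limit was not always enough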
Target sequence (Q15084 whole entry, looked up): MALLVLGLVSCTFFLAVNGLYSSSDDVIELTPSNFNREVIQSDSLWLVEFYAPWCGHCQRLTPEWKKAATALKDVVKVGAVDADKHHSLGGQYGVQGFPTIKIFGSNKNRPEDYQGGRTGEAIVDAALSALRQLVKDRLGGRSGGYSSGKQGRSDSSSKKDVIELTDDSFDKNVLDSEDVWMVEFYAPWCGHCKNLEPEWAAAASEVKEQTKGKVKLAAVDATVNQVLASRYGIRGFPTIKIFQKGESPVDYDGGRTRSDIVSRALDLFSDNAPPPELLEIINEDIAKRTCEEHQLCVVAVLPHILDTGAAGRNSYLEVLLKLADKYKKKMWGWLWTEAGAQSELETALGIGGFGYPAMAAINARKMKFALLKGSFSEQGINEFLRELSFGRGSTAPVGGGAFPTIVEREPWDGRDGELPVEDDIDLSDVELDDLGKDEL
PDI turbidity: inhibitors of human PDI, primary screen, biochemical, turbidity, single point, plate reader; AID 588391, 2011; Protein disulfide-isomerase (Homo sapiens), P07237; 350,000 compounds, 0.052% hits; PDI insulin aggregation turbidity, A650, 90 min; inhibition, % at 10 µM;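 active = mean inhibition across replicates of 30% or more, whatever share of single replicates reach that level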
NRP1-CendR mod: modulators of CendR peptide binding to NRP-1, primary screen, biochemical, fluorescence polarization, uHTS; 360,000 compounds, 0.85% hits; FAM-RPARPAR peptide binding to NRP-1; inhibition, % at 25 µM; Neuropilin-1 (Homo sapiens), O14786; AID 602438, 2012;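 active = inhibition or corrected inhibition above about 18%, plus a signal ratio from 0.5 to 1.5, limit read from the data, passing the limit was not always enough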
ARNT-TACC3 inh: disruptors of ARNT/TACC3 protein interaction, primary screen, biochemical, AlphaScreen, single concentration; Transforming acidic coiled-coil-containing protein 3 (Homo sapiens), Q9Y6A5; AlphaScreen His-ARNT PAS-B/GST-TACC3 binding, luminescence; TACC3 fragment carries E629A point mutation; inhibition, % at 9.99 µM; 390,000 compounds, 0.66% hits; AID 623870, 2012;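 active = mean inhibition of replicates at least 50% and at least half of replicates each reaching 50%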;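 note: 0% = complete ARNT plus TACC3 wells and 100% = ARNT alone without TACC3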
PglD DTNB: C. jejuni PglD acetyltransferase inhibitors, primary screen, biochemical, DTNB colorimetric, single point; UDP-N-acetylbacillosamine N-acetyltransferase PglD (Campylobacter jejuni); purified PglD enzyme, DTNB colorimetric CoA detection; inhibition, % at 12.5 µM; 360,000 compounds, 0.098% hits; in the data active = inhibition above about 16%, passing the limit was not always enough
ALR H2O2 inh: inhibitors of human ALR sulfhydryl oxidase, primary screen, biochemical, H2O2 detection, HRP-luminol luminescence, single point; inhibition, % (no concentration beside the values); 290,000 compounds, 3.8% hits; purified ALR, DTT oxidation;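 active = mean replicate inhibition above about 79%, with every replicate also reaching it, limit read from the data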
Target sequence (P55789 whole entry, looked up): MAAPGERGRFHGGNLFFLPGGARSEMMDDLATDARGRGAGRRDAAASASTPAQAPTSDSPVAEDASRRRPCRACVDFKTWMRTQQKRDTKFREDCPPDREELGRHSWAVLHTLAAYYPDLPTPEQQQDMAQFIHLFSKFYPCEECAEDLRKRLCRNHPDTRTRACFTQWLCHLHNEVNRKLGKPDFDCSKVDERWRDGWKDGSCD
* = called active by the depositor; nt = not tested or not shown. This excerpt belongs to a sample that is enriched for hits.

SMILES | ERp5 inh | PDI turbidity | NRP1-CendR mod | ARNT-TACC3 inh | PglD DTNB | ALR H2O2 inh
O=C(N/N=C/c1ccc(O)c(O)c1)c1cccc(S(=O)(=O)N2CCCCC2)c1 | 10 | -8 | -7 | 2 | -1 | 99*
OCCN(CCO)c1cc2c3ccccc3ccc2c2ccccc12 | -1 | 2 | 25* | nt | nt | nt
CCOc1cc(-c2cc(-c3ccc(C)cc3)nc(N)c2C#N)ccc1O | nt | 5 | -57 | 1 | 0 | 44
CSc1nc2ccc(Nc3nc(N4CCOCC4)nc(N4CCOCC4)n3)cc2s1 | nt | -3 | -17 | -5 | 3 | 98*
O=C(COc1ccc2c3c(c(=O)oc2c1)CCCC3)NCCN1CCOCC1 | 3 | -13 | 24* | 4 | 6 | -4
Cc1[nH]c2ccccc2c1Cc1n[nH]c(=S)n1C | nt | 4 | 7 | 3 | -1 | 48
O=[N+]([O-])c1ccccc1/C=C/C=N/n1c(-c2ccccc2F)n[nH]c1=S | 3 | 19 | -3 | 11 | -1 | 98*
CCC(=O)N1C[C@H](C)[C@@H](OC)CN(C)C(=O)c2ccc(NC(=O)Nc3ccc(Cl)cc3)cc2OC[C@H]1C | -2 | nt | nt | -1 | -1 | nt
CC(C)NC(=O)N(C)C[C@H]1Oc2ccc(NS(=O)(=O)c3cn(C)cn3)cc2C(=O)N([C@H](C)CO)C[C@H]1C | 6 | nt | nt | 1 | -4 | nt
C[C@H](CO)N1C[C@H](C)[C@@H](CN(C)C(=O)Nc2cccc3ccccc23)OCCCC[C@H](C)Oc2ccc(NC(=O)CCCN(C)C)cc2C1=O | 0 | nt | nt | 18 | 1 | nt
Cc1ccc(NC(=O)CC2Oc3ccccc3NC2=O)c(C)c1 (stereo unspecified) | -12 | -7 | -15 | 16 | 3 | -3
C[C@@H]1CN([C@@H](C)CO)C(=O)c2cc(C#Cc3cccnc3)cnc2O[C@@H]1CN(C)S(=O)(=O)c1ccccc1F | -4 | nt | nt | 8 | 5 | nt
Cc1ccc(N(C(=O)CCC(=O)Nc2cc(C)on2)C(C(=O)NC2CCCC2)c2cccs2)cc1 (stereo unspecified) | nt | -2 | 3 | -5 | -3 | -9
Cc1noc(NS(=O)(=O)c2ccc(NC(=O)CSc3nc4c(cc3C#N)CCC4)cc2)c1C | 4 | 9 | -5 | -1 | 5 | 98*
O=C(N/N=C/c1cc(O)ccc1Br)c1cccnc1 | 2 | 0 | -11 | 85* | -1 | 12
N#Cc1ccc(Nc2ccccc2)c(N)c1 | nt | 3 | -9 | -17 | 0 | 98*
O=C1CCCC/C1=N\Nc1ccc(OCc2ccccc2)cc1 | 5 | 1 | -3 | nt | nt | 99*
Cc1nnc(NC(=O)c2ccc3ccccc3c2)o1 | nt | -9 | 7 | 52* | 4 | -8
COc1ccc(S(=O)(=O)CCC(=O)N2CCN(c3ccc(C(C)=O)cc3)CC2)cc1 | 3 | -2 | -3 | -4 | 1 | -4
O=C(CN1C2=NCCN2c2ccccc21)N1CCOCC1 | nt | nt | nt | nt | nt | -16
CN1C(=O)c2cc(NC(=O)c3cscn3)ccc2OC[C@@H]2O[C@@H](CC(=O)N3CCCCC3)CC[C@H]21 | 12 | nt | nt | -11 | -2 | nt
S=C(Nc1ccc2nsnc2c1)N1CCCCCC1 | 7 | 6 | 45* | 10 | nt | -21
Cc1ccc(S(=O)(=O)Nc2ccccc2O)cc1 | 10 | nt | -10 | nt | nt | nt
O=[N+]([O-])c1cc(-c2nc3nc4ccccc4nc3n2CCc2ccccc2)cc([N+](=O)[O-])c1 | nt | -29 | 28* | -1 | nt | -4
C[C@H]1CN([C@@H](C)CO)S(=O)(=O)c2ccc(C#CCN(C)C)cc2O[C@@H]1CN(C)C(=O)Nc1ccccc1F | 1 | nt | nt | 22 | 0 | nt
SMILES | ERp5 inh | PDI turbidity | NRP1-CendR mod | ARNT-TACC3 inh | PglD DTNB | ALR H2O2 inh
Cc1c(N2C(=O)/C(=C/C3CC=CCC3)SC2=S)c(=O)n(-c2ccccc2)n1C (stereo unspecified) | 2 | -8 | 0 | nt | 1 | 98*
N#Cc1sc2nc(N3CCCCC3)c3c(c2c1N)CCCC3 | nt | -17 | -14 | -6 | 0 | 98*
O=C(NC1CC1)C1=C[C@@H](C2CCCCC2)C[C@@H](OCCCCO)O1 | -9 | 8 | 4 | -8 | -1 | nt
CO[C@@H]1CN(C)C(=O)c2ccc(NC(=O)C3CCOCC3)cc2OC[C@@H](C)N(C(=O)C2CCOCC2)C[C@H]1C | -4 | nt | nt | -10 | 3 | nt
O=C(NCCCn1ccnc1)c1ccc(Cl)cc1[N+](=O)[O-] | 3 | -2 | 7 | nt | nt | -12
COc1ccc(-c2cn(CC[C@H]3CC[C@@H](NC(=O)NC(C)C)[C@H](CO)O3)nn2)cc1 | -1 | nt | nt | 1 | 1 | nt
CC1(c2ccc(OC(F)F)cc2)NC(=O)N(CC(=O)Nc2ccc(F)cc2)C1=O (stereo unspecified) | 2 | -2 | -4 | 2 | -2 | -2
CCOc1ccc(N2C(=O)CSC2=S)cc1 | 3 | 4 | 7 | -5 | -6 | -41
Cc1c(/C=C2\NC(=O)NC2=O)c2ccccc2n1C | 3 | 0 | 6 | 5 | -2 | 98*
NNC(=O)c1cc(O)c(O)c(O)c1 | 11 | 1 | 20 | 44 | 3 | 99*
O=C(CSc1ncn[nH]1)CSc1ncn[nH]1 | 1 | 3 | -8 | 26 | 2 | 94*
COCC(=O)N(C)C[C@@H]1Oc2cc(-c3ccc(C)cc3)ccc2S(=O)(=O)N([C@@H](C)CO)C[C@H]1C | 2 | nt | nt | 4 | -1 | nt
S=C(NCCCNC(=S)Nc1ccccc1)Nc1ccccc1 | nt | -8 | 48* | 6 | -1 | -9
Cc1cccn2cc(-c3ccccc3)nc12 | nt | -8 | -1 | -5 | 0 | nt
COc1ccc(C(=O)Nc2ccc3c(c2)C(=O)N(C)C[C@H](OC)[C@H](C)CN[C@@H](C)CO3)cc1 | 2 | nt | nt | -9 | 3 | nt
Cc1cc(Nc2ccc(N(C)C)cc2)n2ncnc2n1 | 0 | -3 | -4 | -5 | 3 | 98*
COCCN1CC(=O)N2C(c3cccc(OC)c3)c3[nH]c4ccccc4c3C[C@H]2C1=O (stereo partly specified) | 0 | 2 | 0 | -10 | 7 | 99*
CCc1cnc(N2[C@H](C#N)[C@@H](c3ccc(-c4cccc(F)c4)cc3)[C@H]2CO)s1 | -2 | nt | nt | -2 | -2 | nt
O=C(O)c1ccc(NC(=S)NC(=O)c2cccc(COc3ccccc3)c2)cc1 | 5 | -1 | 0 | -2 | nt | 97*
Cc1cc(Nc2ccccc2)n(-c2cccc(Cl)c2)n1 | nt | -6 | 8 | -9 | -2 | 99*
C[C@@H]1CN([C@@H](C)CO)C(=O)c2cc(-c3cccc(C#N)c3)cnc2O[C@H]1CN(C)Cc1cncnc1 | 84* | nt | nt | -3 | -1 | nt
